A short description of assay [1]: compounds binding Alexa647 anti-His antibody – biochemical, small-molecule microarray, 635 nm fluorescence, artefact control for SMM control protein annotation, primary screen (AID 1128).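 Further: score merges feature fluorescence with signal-to-noise for each printed compound spot.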 The following applies: higher = more signal.
Assay [2] relates to Human papillomavirus type 1a E7 protein (residues 1-88). The assay can be described thus: HPV1a E7 small-molecule binders, primary screen, biochemical, small-molecule microarray, residues 1-88, 635 nm (AID 1129). The following applies: small-molecule microarray binding, fluorescence 635 nm; higher = more signal.
Assay [3] concerns the target Focal adhesion kinase 1 (Homo sapiens) (UniProt Q05397). Description: PTK2 protein binding on printed compound slides – biochemical, small-molecule microarray, 635/667 nm fluorescence, BSA, DTT, primary screen (AID 1130).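 Further: composite of spot emission at 667 nm and signal to noise over triplicate slides.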 The following applies: 635 nm fluorescence, higher = more signal.
Assay [4] has as its system Fibrinogen (Alexa647-labelled). The assay can be described thus: Alexa647-fibrinogen binding to printed small molecules – biochemical, small-molecule microarray, 635/667 nm fluorescence, artefact control for SMM control-protein annotation, profiling panel (AID 1131).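 Further: z-score merges 667 nm fluorescence with per-spot signal-to-noise over triplicate slides.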 The following applies: fibrinogen-A647 binding fluorescence, higher = more signal.
The target in assay [5] is Follistatin (Homo sapiens) (UniProt P19883). Description: FST protein binding to printed compounds – biochemical, small-molecule microarray, 635/667 nm fluorescence, primary screen (AID 1132). The following applies: 635 nm fluorescence, higher = more signal.
The target of assay [6] is Fibroblast growth factor 2 (Homo sapiens) (UniProt P09038). Description: basic fibroblast growth factor binding to printed compounds – biochemical, small-molecule microarray, 635/667 nm fluorescence, primary screen (AID 1133). The following applies: FGF2, fluorescence 635/667, higher = more signal.
Assay [7] is described as follows: JC-1 mitochondrial potential readout, lung cancer cells – cell-based, A549, JC-1 fluorescence, basal, 24 h, 100 nL, profiling panel (AID 1138).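 Further: A549 lung adenocarcinoma cells under basal conditions with no added stimulus; test concentration not given here.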 The following applies: higher = more signal.
The next assay concerns Lefty1. The assay can be described thus: Lefty1 protein binding to printed compounds – biochemical, small-molecule microarray, 635/667 nm fluorescence, primary screen (AID 1139). The following applies: fluorescence 635/667, higher = more signal.
For assay [8], the system named is wheat germ agglutinin (Triticum aestivum), Alexa647-labelled. Description: Alexa647-WGA lectin binding to printed small molecules – biochemical, small-molecule microarray, 635/667 nm fluorescence, artefact control for SMM control-protein annotation, profiling panel (AID 1140).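 Further: score merges 667 nm feature emission with signal to noise over triplicate slides.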 The following applies: WGA-A647 binding, 635 nm fluorescence, higher = more signal.
Assay [9] concerns the target Luciferin 4-monooxygenase (Photinus pyralis) (UniProt P08659). The assay can be described thus: inhibition of purified Photinus pyralis luciferase – biochemical, luminescence, purified enzyme, 2006 set, primary screen (AID 1141).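 Further: cell-free assay with purified firefly luciferase at 100 ng per well in PBS; test concentration not given here.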 The following applies: purified firefly luciferase, SteadyGlo luminescence, 30 min; higher = more signal, called active from +8 up or from −8 down.

The subject of assay [10] is Wnt5a (protein binding on small-molecule microarray). Description: small molecules binding Wnt5a protein – biophysical, small-molecule microarray, 635/667 nm fluorescence, primary screen (AID 1142).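 Further: fluorescence read at 667 nm with signal to noise per printed feature.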 The following applies: 635 nm fluorescence, higher = more signal.
Assay [11] can be described thus: ATP-based viability of Huh7 replicon cells – cell-based, CellTiter-Glo luminescence, basal, 48 h, cytotoxicity control for HCV replication inhibitor project, primary screen (AID 1143).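 Further: Huh7 hepatoma cells carrying a hepatitis C replication reporter with no stimulus; test concentration not given here.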 The following applies: higher = more signal, called active from +8 up or from −8 down. (A replicon is a self-replicating genome or part of one, used to study replication in cells.)
Assay [12] in a line: Pseudomonas biofilm growth suppression – PAO1 strain, BacTiter-Glo luminescence, LB-PBS, primary screen (AID 1144). The following applies: P. aeruginosa PAO1 biofilm, 12 h, higher = more signal.
Assay [13] can be described thus: basal CRE-LacZ reporter activity in PC12 – cell-based, unstimulated, primary screen (AID 1145). The following applies: no forskolin, luminescence, 4.5 h, higher = more signal, called active from +8 up or from −8 down.
A short description of assay [14]: forskolin-driven CRE-LacZ activity in PC12 – cell-based, CRE-LacZ reporter, forskolin-stimulated, primary screen (AID 1146).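 Further: PC12 cells with 6xCRE LacZ reporter stimulated by forskolin 10 µM; beta-galactosidase reporter signal reflecting CREB driven transcription.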 The following applies: luminescence, 4.5 h, higher = more signal, called active from +8 up or from −8 down.
Assay [15] has as its target Streptavidin (Streptomyces avidinii) (UniProt P22629). The assay can be described thus: compounds binding control protein streptavidin – biophysical, small-molecule microarray, 635/667 nm fluorescence, artefact control for SMM compound annotation, primary screen (AID 1147).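 Further: signal reflects streptavidin binding to arrayed compounds as a control protein.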 The following applies: higher = more signal.
Assay [16] can be described thus: probe aInhba binding on compound microarray – biochemical, small-molecule microarray, 635/667 nm fluorescence, primary screen (AID 1148).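 Further: score merges 667nm spot fluorescence with signal-to-noise for antibody binding to printed compounds.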 The following applies: higher = more signal.
Assay [17] addresses Torsin-1A (Homo sapiens) (UniProt O14656). The assay can be described thus: TOR1A wild-type binding on microarray – cell lysate, small-molecule microarray, lysate, 635/667 nm, primary screen (AID 1149). The following applies: COS7 hTOR1A-WT lysate, 635 nm fluorescence, higher = more signal.
Assay [18] shares this target. The assay can be described thus: torsin A mutant lysate binding on microarrays – cell lysate, small-molecule microarray, COS7 lysate, 635/667 nm fluorescence, primary screen (AID 1150).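 Further: score pools 667 nm emission and signal to noise measuring lysate protein binding.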 The following applies: COS7 hTOR1A mutant lysate, 635 nm fluorescence, higher = more signal.
The test system of assay [19] is Sonic hedgehog protein (Shh). Description: Sonic hedgehog microarray binding compounds – biochemical, small-molecule microarray, 635/667 nm fluorescence, primary screen (AID 1151).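 Further: Shh protein binding to compounds spotted on small-molecule microarray slides; score combines spot fluorescence intensity with signal-to-noise across triplicate slides.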 The following applies: 635 nm fluorescence, higher = more signal.

Calls of active or inactive are those of the source. Unless noted, how the calls were made is not given here.

Sequence of Torsin-1A (Homo sapiens) (O14656 whole entry, looked up): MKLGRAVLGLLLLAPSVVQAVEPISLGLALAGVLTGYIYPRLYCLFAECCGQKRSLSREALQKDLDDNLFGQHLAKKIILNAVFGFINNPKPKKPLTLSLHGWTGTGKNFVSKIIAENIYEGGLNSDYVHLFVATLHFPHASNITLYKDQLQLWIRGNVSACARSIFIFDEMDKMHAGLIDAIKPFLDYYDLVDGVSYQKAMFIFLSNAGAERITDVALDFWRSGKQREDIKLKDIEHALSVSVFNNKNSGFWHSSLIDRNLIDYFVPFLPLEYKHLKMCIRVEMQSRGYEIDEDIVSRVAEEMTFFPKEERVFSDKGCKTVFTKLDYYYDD
Sequence of Streptavidin (Streptomyces avidinii) (P22629 whole entry, looked up): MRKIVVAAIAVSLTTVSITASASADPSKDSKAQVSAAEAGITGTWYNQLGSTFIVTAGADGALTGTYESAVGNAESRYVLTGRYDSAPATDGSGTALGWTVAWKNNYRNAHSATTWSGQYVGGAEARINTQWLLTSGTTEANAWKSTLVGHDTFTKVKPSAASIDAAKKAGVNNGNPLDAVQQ
Sequence of Fibroblast growth factor 2 (Homo sapiens) (P09038 whole entry, looked up): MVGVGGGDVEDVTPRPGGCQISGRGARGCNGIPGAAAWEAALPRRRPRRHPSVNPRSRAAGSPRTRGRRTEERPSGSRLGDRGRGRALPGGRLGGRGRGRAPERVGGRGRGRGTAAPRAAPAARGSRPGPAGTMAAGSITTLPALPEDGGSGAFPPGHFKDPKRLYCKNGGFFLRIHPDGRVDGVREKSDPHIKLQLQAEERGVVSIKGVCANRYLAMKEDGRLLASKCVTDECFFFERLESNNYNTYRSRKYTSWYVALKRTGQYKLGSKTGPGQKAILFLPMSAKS
Sequence of Focal adhesion kinase 1 (Homo sapiens) (Q05397 whole entry, looked up): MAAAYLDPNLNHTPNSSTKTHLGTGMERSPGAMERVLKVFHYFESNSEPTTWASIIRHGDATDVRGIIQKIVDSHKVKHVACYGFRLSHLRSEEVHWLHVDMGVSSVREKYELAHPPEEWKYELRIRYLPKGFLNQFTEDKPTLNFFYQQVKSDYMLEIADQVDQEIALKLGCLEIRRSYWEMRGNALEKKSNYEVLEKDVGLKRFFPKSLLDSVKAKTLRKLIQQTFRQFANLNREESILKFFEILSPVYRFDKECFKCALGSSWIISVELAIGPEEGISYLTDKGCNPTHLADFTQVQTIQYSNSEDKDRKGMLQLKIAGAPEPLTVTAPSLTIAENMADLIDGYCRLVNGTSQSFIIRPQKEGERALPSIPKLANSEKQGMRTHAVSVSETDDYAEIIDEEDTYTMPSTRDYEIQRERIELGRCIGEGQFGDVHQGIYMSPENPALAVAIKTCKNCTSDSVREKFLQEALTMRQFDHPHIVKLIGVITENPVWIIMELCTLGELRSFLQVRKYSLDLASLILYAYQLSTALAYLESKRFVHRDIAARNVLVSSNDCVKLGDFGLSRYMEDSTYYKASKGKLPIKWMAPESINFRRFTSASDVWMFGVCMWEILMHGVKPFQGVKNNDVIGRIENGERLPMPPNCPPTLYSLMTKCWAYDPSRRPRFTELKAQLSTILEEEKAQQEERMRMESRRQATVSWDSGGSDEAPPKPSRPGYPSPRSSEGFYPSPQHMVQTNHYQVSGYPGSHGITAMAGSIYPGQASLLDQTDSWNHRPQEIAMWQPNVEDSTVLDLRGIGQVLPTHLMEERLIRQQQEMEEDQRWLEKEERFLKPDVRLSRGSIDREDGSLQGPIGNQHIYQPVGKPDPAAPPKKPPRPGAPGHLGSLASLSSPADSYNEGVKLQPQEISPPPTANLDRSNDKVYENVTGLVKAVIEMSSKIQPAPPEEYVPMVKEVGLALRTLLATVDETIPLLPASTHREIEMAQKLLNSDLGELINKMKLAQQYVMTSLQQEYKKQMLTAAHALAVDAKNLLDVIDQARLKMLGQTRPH
Sequence of Luciferin 4-monooxygenase (Photinus pyralis) (P08659 whole entry, looked up): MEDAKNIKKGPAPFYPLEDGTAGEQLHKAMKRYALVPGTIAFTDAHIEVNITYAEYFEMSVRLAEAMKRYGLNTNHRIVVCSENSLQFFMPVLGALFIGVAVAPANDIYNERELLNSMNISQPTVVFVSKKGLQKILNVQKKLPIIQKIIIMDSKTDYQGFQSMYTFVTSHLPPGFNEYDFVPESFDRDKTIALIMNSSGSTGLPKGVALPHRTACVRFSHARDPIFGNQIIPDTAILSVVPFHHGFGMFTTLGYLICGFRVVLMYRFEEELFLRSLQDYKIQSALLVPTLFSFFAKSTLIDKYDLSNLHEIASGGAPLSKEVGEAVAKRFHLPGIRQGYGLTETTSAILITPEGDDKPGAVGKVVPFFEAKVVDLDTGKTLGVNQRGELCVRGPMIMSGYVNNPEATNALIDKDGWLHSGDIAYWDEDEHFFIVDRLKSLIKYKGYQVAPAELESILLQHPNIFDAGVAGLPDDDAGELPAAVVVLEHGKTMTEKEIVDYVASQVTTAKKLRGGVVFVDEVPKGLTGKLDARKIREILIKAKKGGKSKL
Sequence of Follistatin (Homo sapiens) (P19883 whole entry, looked up): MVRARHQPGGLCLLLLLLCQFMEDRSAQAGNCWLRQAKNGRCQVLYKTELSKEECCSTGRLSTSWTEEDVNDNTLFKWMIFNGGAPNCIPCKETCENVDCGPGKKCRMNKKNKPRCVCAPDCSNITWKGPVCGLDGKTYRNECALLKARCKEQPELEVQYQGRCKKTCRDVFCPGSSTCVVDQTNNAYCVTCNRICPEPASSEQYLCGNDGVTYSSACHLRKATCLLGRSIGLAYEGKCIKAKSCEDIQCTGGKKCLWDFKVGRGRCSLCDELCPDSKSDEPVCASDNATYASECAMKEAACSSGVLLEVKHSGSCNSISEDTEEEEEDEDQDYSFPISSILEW

For `CC(C)=CCCC(C)=CCON=C1C[C@@H](O)[C@@H](O)[C@@H]2[C@@H]3C(=O)N(c4cccc(Oc5ccccc5)c4)C(=O)[C@@H]3CC[C@@H]12`, the composite z-score is 0.0079 in [1]; 0.929 in assay [2]; 1.58 in [3]; 0.589 in [4]; 0.612 in [5]; 0.207 in [6]. The composite z-score in the assay on Lefty1 is 0.514; in assay [8], 0.0969; in [10] it was -0.102; in assay [15], 0.217; in assay [16], -0.128; with Torsin-1A (Homo sapiens) [17] it was -0.38. Besides, the composite z-score with Torsin-1A (Homo sapiens) [18] was found to be 0.0864; in assay [19] it was 0.402. Also, the z-score in assay [7] is -0.82; in [9] it was 0.775 (inactive); in [11], -4.07 (inactive); in [12] it was -0.375 (inactive); in assay [13] it was 2.51 (inactive); in assay [14], 0.557 (inactive).

Take `CO[C@H]1COC(=O)CC=C[C@H](C)[C@@H](OC)COC(=O)[C@@H](C)NC(=O)CC=C[C@@H]1C`: the composite z-score in assay [1] is 0.437; in assay [2], -1.32; in [3] it was -0.535; in [4] it was -1.31; in [5] it was 1.45; in assay [6] it was 1.1. The composite z-score in the assay with Lefty1 is 1.47; in assay [8], 0.0216; in [10] it was 0.0073; in assay [15], -0.343; in [16] it was -0.233; with Torsin-1A (Homo sapiens) [17], 3.05. Further, the values for the composite z-score (in the assay with Torsin-1A (Homo sapiens) [18]; in [19]) were 2.16 and 2.14, respectively. In addition, the z-score was -1.05 in assay [7]; 0.674 (inactive) in assay [9]; -1.42 (inactive) in assay [11]; -1.15 (inactive) in [12]; -0.0824 (inactive) in assay [13]; 0.123 (inactive) in assay [14].

For the compound `COC(=O)CC=C[C@@H](C)[C@@H]1C=C[C@H](O)[C@@H](CO)O1`, the composite z-score is -0.29 in assay [1]; 0.392 in assay [2]; -0.281 in [3]; 0.201 in assay [4]; 1.04 in assay [5]; 0.413 in assay [6]. Also, the composite z-score was 0.767 with Lefty1; -0.375 in assay [8]; -0.27 in assay [10]; 0.89 in assay [15]; -0.163 in [16]; 0.473 with Torsin-1A (Homo sapiens) [17]. Besides, the composite z-score with Torsin-1A (Homo sapiens) [18] was found to be 0.448; in assay [19], 0.495. The z-score was 0.204 in [7]; -0.203 (inactive) in assay [9]; 0.362 (inactive) in [11]; -0.159 (inactive) in assay [12]; 0.648 (inactive) in assay [13]; 1.03 (inactive) in [14].

Turning to `O=C(NN=C1C[C@@H](O)[C@@H](O)[C@@H]2[C@@H]3C(=O)N(C4CCCCC4)C(=O)[C@@H]3CC[C@@H]12)OCc1ccccc1`, the composite z-score in assay [1] was found to be 0.0161; in assay [2] it was 0.139; in assay [3] it was 0.0639; in [4] it was 0.294; in [5] it was 0.0434; in assay [6] it was 0.243. The composite z-score with Lefty1 was -0.0104; in assay [8], -0.132; in assay [10], -0.03; in assay [15] it was -0.225; in assay [16], -0.384; with Torsin-1A (Homo sapiens) [17] it was 0.205. The values for the composite z-score (in the assay with Torsin-1A (Homo sapiens) [18]; in [19]) were -0.0666 and -0.364, respectively. For the same compound, the z-score in assay [7] is 0.163; in assay [9], -0.427 (inactive); in assay [11], 0.0845 (inactive); in assay [12], 1.15 (inactive); in assay [13] it was 1.79 (inactive); in assay [14], 0.0171 (inactive).

For the compound `O=C1CCCC=C1C(CCc1ccccc1)OC(=O)c1ccc(Br)cc1` (stereo not given), the composite z-score in assay [1] is 0.0508; in assay [2], -0.757; in [3], -0.0417; in assay [4], -0.612; in assay [5], 0.0148; in assay [6] it was 0.0039. The composite z-score was 0.167 in the assay with Lefty1; -0.254 in assay [8]; -0.223 in assay [10]; 0.0598 in [15]; -0.218 in assay [16]; -0.249 in the assay with Torsin-1A (Homo sapiens) [17]. Moreover, the composite z-score with Torsin-1A (Homo sapiens) [18] is 0.0696; in [19], -0.115. Also, the z-score in assay [7] is -0.65; in [9], 0.063 (inactive); in assay [11], -3.61 (inactive); in assay [12], 0.96 (inactive); in [13], 0.111 (inactive); in assay [14], 0.171 (inactive).

(Values after PubChem BioAssay.)
